Results filed as inconclusive are left out. A call without a number means that no potency is given here. Active and inactive are the calls of the source. Calls follow the shape of the dose curve; as a rule, active = well fitted activation curve with a large enough effect; inconclusive = small, poorly fitted or top-dose-only effect; inactive = no such curve, though single readings can be large or run the other way.
experiment: qHTS assay for re-activators of p53 using a Luc reporter: Hit Validation with no p53 Expressed; settings: p53-null cells, luciferase reporter counter-screen; series mostly up to 46.1 µM
Method in brief: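 Without p53 expression, cells (1000/well, Opti-MEM + 10% FBS) were exposed 24 h at 37 deg C to compounds in a 1:5 series from 10 mM stock (top 46.1 µM in well). Luminescent signal read 10 min after Amplite addition; actives flag unspecific activation.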

**Q.** Which Potency does the source give for c1ccc2c(c1)CCN(c1nc3cc4c(cc3s1)OCO4)C2 here?
**A.** The Potency was “inactive”.

**Q.** With O=c1sc(/C=N/Nc2ccccc2)c(Cl)n1Cc1ccccc1 as the compound, how does the Potency read?
**A.** Its Potency is “inactive”.

**Q.** With Nc1nonc1-n1nnc(C(=O)N/N=C/c2ccc(Br)cc2)c1CSC1=NCCS1 as the compound, how does the Potency read?
**A.** Its Potency is “inactive”.

**Q.** Which Potency does the source give for Cc1noc(C)c1C(=O)OCC(=O)N1CCc2ccccc21 here?
**A.** The Potency was “inactive”.

**Q.** For CCOc1cccc(-c2nc3cc(C)ccc3o2)c1, which Potency is on record?
**A.** Its Potency is “inactive”.

**Q.** Which Potency does the source give for Cc1cccc(-n2c(O)c(C=Nc3ccccc3N)c(=O)[nH]c2=O)c1 here?
**A.** The Potency was “inactive”.

**Q.** For O=C(COC(=O)c1ccc(F)cc1)NC1CC1, which Potency is on record?
**A.** The Potency was “inactive”.

**Q.** For CC(OC(=O)c1cnccn1)C(=O)Nc1nc(-c2cccc([N+](=O)[O-])c2)cs1 (centres undefined), which Potency is on record?
**A.** The Potency was “inactive”.

**Q.** Which Potency does the source give for COc1ccc(N2CCN(CCCNC(=O)C3(S(=O)(=O)c4ccc(Cl)cc4)CC3)CC2)cc1 here?
**A.** The Potency was “inactive”.

**Q.** For CC(=O)NC1=C(Nc2ccc(N(C)C)cc2)C(=O)c2ccccc2C1=O, which Potency is on record?
**A.** The Potency was “inactive”.

**Q.** For CCCCn1c(SCC(=O)N2CCCC2=O)nc2cc(S(N)(=O)=O)ccc21, which Potency is on record?
**A.** Its Potency is “inactive”.

**Q.** Which Potency does the source give for O=C(CCc1nc(-c2ccccc2F)no1)NC1CCCCCC1 here?
**A.** The Potency was “inactive”.

**Q.** Which Potency does the source give for CCOC(=O)c1[nH]c(C)c(C(=O)NCCC2=CCCCC2)c1C here?
**A.** The Potency was “inactive”.

**Q.** For Cc1ccc(OCC(=O)Nc2ccc(Cl)cc2)c([N+](=O)[O-])n1, which Potency is on record?
**A.** The Potency was “inactive”.

**Q.** With c1ccc(-c2nnc(-c3ccccn3)nc2NC2CCCCC2)cc1 as the compound, how does the Potency read?
**A.** Its Potency is “inactive”.

**Q.** Which Potency does the source give for CCOc1ccc(-n2c(SCc3nc(-c4cccs4)no3)nnc2-c2ccncc2)cc1 here?
**A.** Its Potency is “inactive”.

**Q.** Which Potency does the source give for Cc1ccc(C)c(/C=C/C(=O)c2ccccc(=O)c2O)c1 here?
**A.** Its Potency is “inactive”.

**Q.** With O=C(Nc1ncc(Cc2ccccc2)s1)c1cccs1 as the compound, how does the Potency read?
**A.** Its Potency is “inactive”.

**Q.** With CCOC(=O)N(Cc1ccccc1)C(C(=O)O)C(C(=O)O)N(Cc1ccccc1)C(=O)OCC (centres undefined) as the compound, how does the Potency read?
**A.** The Potency was “inactive”.

**Q.** With Cc1cc(NC(=O)c2ccc3nccnc3c2)ccc1Br as the compound, how does the Potency read?
**A.** The Potency was “inactive”.

**Q.** Which Potency does the source give for COc1ccc2c(c1)CCC/C2=N\NC(=O)c1ccoc1C here?
**A.** Its Potency is “inactive”.

**Q.** With Cc1cccc2nc(CSC(=N)N)c(Br)n12 as the compound, how does the Potency read?
**A.** Its Potency is “inactive”.

**Q.** For Cc1ccc2nc(-c3ccc(NC(=O)COC(=O)c4cncc(Br)c4)cc3)sc2c1, which Potency is on record?
**A.** The Potency was “inactive”.

**Q.** For Cc1cc(-n2c(C)cc(C(=O)COc3cc(F)ccc3[N+](=O)[O-])c2C)no1, which Potency is on record?
**A.** The Potency was “inactive”.

**Q.** Which Potency does the source give for Cc1ccc(CSc2nc3ccncc3[nH]2)cc1 here?
**A.** The Potency was “inactive”.

**Q.** Which Potency does the source give for Cc1c(C(=O)N(C)c2ccccc2Cl)cnn1-c1ccccc1 here?
**A.** Its Potency is “inactive”.

**Q.** For Cc1ccc(S(=O)(=O)NCC(=O)N2CCc3ccccc3C2)cc1, which Potency is on record?
**A.** The Potency was “inactive”.

**Q.** With O=C(NCCCc1ccccc1)c1cc(COc2c(F)cccc2F)on1 as the compound, how does the Potency read?
**A.** Its Potency is “inactive”.

**Q.** For Cc1ccc2cc3cc(C(=O)N4CCCCCC4)oc3nc2c1, which Potency is on record?
**A.** The Potency was “inactive”.

**Q.** Which Potency does the source give for O=C(N/N=C/c1cccc(F)c1)NC1CCCCC1 here?
**A.** The Potency was “inactive”.

**Q.** Which Potency does the source give for Cc1ccc(-c2nc(-c3cccnc3)no2)c(C)c1 here?
**A.** Its Potency is “inactive”.

**Q.** With O=c1[nH]c2ccc(N/C(=N/S(=O)(=O)c3ccccc3)c3ccccc3)cc2[nH]1 as the compound, how does the Potency read?
**A.** The Potency was “inactive”.

**Q.** Which Potency does the source give for N#Cc1cc2c(nc1SCC(=O)Nc1nccs1)CCCCC2 here?
**A.** Its Potency is “inactive”.

**Q.** With COc1cccc(C2(c3cccc(OC)c3)CC2C(=O)Nc2cccc3ccccc23)c1 (centres undefined) as the compound, how does the Potency read?
**A.** Its Potency is “inactive”.

**Q.** Which Potency does the source give for Cc1sc(NC(=O)c2ccc(Cl)s2)c(C(N)=O)c1C here?
**A.** The Potency was “inactive”.

**Q.** Which Potency does the source give for Cc1cccc(NC(=O)c2cnc3ccccn3c2=O)c1 here?
**A.** The Potency was “inactive”.

**Q.** For COc1ccc(C2SCCN2C(=S)Nc2ccc(Cl)cc2)cc1 (centres undefined), which Potency is on record?
**A.** The Potency was “inactive”.

**Q.** Which Potency does the source give for Oc1[nH]c2ccccc2c1C=Nc1ccc2c(c1)OCCO2 here?
**A.** Its Potency is “inactive”.

**Q.** Which Potency does the source give for CC1CCc2c(sc(NC(=O)C3=COCCO3)c2C(N)=O)C1 (centres undefined) here?
**A.** Its Potency is “inactive”.
